Reference: PubChem BioAssay (Tox21)
Results filed as inconclusive are left out. Calls of active or inactive are those of the source. Unless noted, the call rests on the fitted dose curve; in most records, active means well fitted curve in the direction sought with a large enough effect in the repeat runs; inconclusive means weak or mixed curves; inactive means no such curve, though single readings can be large; an effect the other way counts as inactive or inconclusive.

What was measured:
[1] = target: Thyrotropin-releasing hormone receptor (Homo sapiens) (UniProt P34981); assay: qHTS assay to identify small molecule agonists of the thyrotropin-releasing hormone receptor (TRHR) signaling pathway (AID 1346891; calls by dose curve; further: series mostly up to about 58 µM)
Outline: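 Screening of agonists relied on calcium signalling in HEK293 cells expressing human TRHR: dye loading 2 h at 37 °C preceded compound addition and a 3-min fluorescence time course.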

[2] = Human pregnane X receptor (PXR) small molecule agonists, qHTS cell viability counter screen (AID 1346977); further: nearly all actives have a fitted effect of over 50% in size; further: potency means the concentration at half of the fitted maximal effect
Outline: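 Tox21 qHTS format; PXR-Luc HepG2, 2,000/well, charcoal-stripped FBS 5%. Cpd exposure 24hr. Read: CellTiter-Fluor fluorescence, multiplexed with luciferase.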

[3] = Caspase-3/7 induction in HepG2 cells by small molecules, qHTS assay (AID 1346978); further: nearly all actives have a fitted effect of over 15% in size
Outline: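 Wild-type HepG2 cells, 2,000/well, settled 5 hr at 37 C and 5% CO2, then compound-treated for 17 hr; caspase-3/7 activity read by luminescent Caspase-Glo 3/7 after 30 min at room temperature.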

[4] = Caspase-3/7 induction in CHO-K1 cells by small molecules, qHTS cell viability counter screen (AID 1346979); further: nearly all actives have a fitted effect of over 35% in size; further: potency means the concentration at half of the fitted maximal effect
Outline: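 CellTiter-Fluor viability check, qHTS format: wild-type CHO-K1, 16hr compound treatment, 1hr reagent incubation, fluorescence read.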

[5] = Caspase-3/7 induction in CHO-K1 cells by small molecules, qHTS assay (AID 1346980); further: nearly all actives have a fitted effect of over 15% in size
Outline: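 Wild-type CHO-K1 cells exposed to compounds for 17hr at 37 C, 5% CO2. Caspase-3/7 activity then measured by Caspase-Glo 3/7 luminescence after 30min at room temperature.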

[6] = Caspase-3/7 induction in HepG2 cells by small molecules, qHTS cell viability counter screen (AID 1346981); further: nearly all actives have a fitted effect of over 30% in size; further: potency means the concentration at half of the fitted maximal effect; on activity change, negative = cytotoxicity: series mostly up to about 92 µM
Outline: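 Fluorescence read-out of live-cell protease activity (CellTiter-Fluor) after 1 hr with reagent. This was measured in the same wells as the caspase-3/7 luminescence, on HepG2 cells exposed to DMSO-dissolved compounds for 16 hr at 37 C.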

[7] = target: Nuclear receptor subfamily 1 group I member 2 (Homo sapiens) (UniProt O75469); assay: Human pregnane X receptor (PXR) small molecule agonists, qHTS assay (AID 1346982); further: nearly all actives have a fitted effect of over 35% in size; further: potency means the concentration at half of the fitted maximal effect
Outline: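 HepG2 PXR-Luc reporter line, 5% charcoal-stripped FBS; 5 hr pre-incubation, compound (DMSO) 24 hr at 37 C/5% CO2; ONE-Glo 30 min RT; luminescence read-out.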

[8] = target: Cytochrome P450 2D6 (Homo sapiens) (UniProt P10635); assay: Cytochrome P450 Family 2 Subfamily D Member 6 (CYP2D6) small molecule antagonists: luciferase reporter qHTS assay (AID 1671196); further: series mostly up to about 120 µM; nearly all actives have a fitted effect of over 50% in size
Outline: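 Luminogenic proluciferin substrate, CYP2D6 enzyme; 10 min RT preincubation with compound, NADPH regeneration system added, 1 h RT. Stop/detection reagent, 20 min RT, luminescence read (RLU). Signal proportional to CYP activity.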

[9] = target: Cytochrome P450 2C19 (Homo sapiens) (UniProt P33261); assay: Cytochrome P450 Family 2 Subfamily C Member 19 (CYP2C19) small molecule antagonists: luciferase reporter qHTS assay (AID 1671197); further: series mostly up to about 120 µM; nearly all actives have a fitted effect of over 65% in size
Outline: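 Luminescent readout of CYP2C19 activity: luciferin product detected 20 min after adding detection reagent. Before that, compound and enzyme-substrate mix preincubated 10 min at room temperature; NADPH-regenerating system started a 1 h, 37C reaction. Ketoconazole as positive control.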

[10] = target: Cytochrome P450 2C9 (Homo sapiens) (UniProt P11712); assay: Cytochrome P450 Family 2 Subfamily C Member 9 (CYP2C9) small molecule antagonists: luciferase reporter qHTS assay (AID 1671198); further: nearly all actives have a fitted effect of over 50% in size; further: potency means the concentration at half of the fitted maximal effect; on activity change, negative = inhibition: series mostly up to about 120 µM
Outline: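 P450-Glo proluciferin substrate with CYP2C9 enzyme; 10 min RT preincubation, then NADPH regeneration 1 h at 37C; luciferin detection reagent 20 min RT, luminescence in relative luminescence units.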

[11] = target: Voltage-gated inwardly rectifying potassium channel KCNH2 (Homo sapiens) (UniProt Q12809); assay: Human Ether-a-go-go-Related Gene (hERG) channel small molecule antagonists: fluorescence cell-based qHTS assay (AID 1671200);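 further: hERG-expressing U2OS cells given a thallium stimulus after FluxOR II dye loading; series mostly up to about 77 µM; nearly all actives have a fitted effect of over 50% in size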
Outline: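 Kinetic two-minute fluorescence traces, sampled at 1 s, were collected following thallium stimulus of U2OS cells (1000 per well) that had been cultured overnight at 37 C and loaded with FluxOR II.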

[12] = target: Cytochrome P450 3A4 (Homo sapiens) (UniProt P08684); assay: Cytochrome P450 Family 3 Subfamily A Member 4 (CYP3A4) small molecule antagonists: luciferase reporter qHTS assay (AID 1671201); further: nearly all actives have a fitted effect of over 50% in size; further: potency means the concentration at half of the fitted maximal effect; on activity change, negative = inhibition: series mostly up to about 120 µM
Outline: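 Proluciferin-to-luciferin conversion by CYP3A4, NADPH-regenerated, 1 h RT; luminescence read as RLU. Ketoconazole as control.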

[13] = target: Nuclear receptor subfamily 1 group I member 2 (Rattus norvegicus) (UniProt Q9R1A7); assay: Rat pregnane X receptor (rPXR) activation by small molecules, qHTS assay (AID 1346983); settings: rPXR luciferase reporter cells, One-Glo luminescence, 24 h; max activation: stronger effect = higher value; further: nearly all actives have a fitted effect of over 20% in size; further: potency means the concentration at half of the fitted maximal effect
Outline: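 Cell-based rPXR activation assay: rPXR cells, 2,000 per well, rested 5hr at 37 C, then exposed to compounds in DMSO for 24 hr at 37 C. Luciferase activity read by One-Glo luminescence after 30 min at room temperature.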

[14] = target: Nuclear receptor subfamily 1 group I member 2 (Homo sapiens) (UniProt O75469); assay: CYP3A4 induction through human pregnane X receptor (PXR) by small molecules, qHTS assay (AID 1346984); further: nearly all actives have a fitted effect of over 40% in size
Outline: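 HepG2-derived DPX-2 line carrying PXR plus a CYP3A4-promoter luciferase reporter; cells plated 5 hr, compound-exposed 24 hr at 37C. CYP3A4 activity probed with 3uM (final) Luciferin-IPA for 3hr, then luciferase read after One-Glo.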

[15] = target: Nuclear receptor subfamily 1 group I member 2 (Homo sapiens) (UniProt O75469); assay: Human pregnane X receptor (PXR) activation by small molecules, qHTS assay (AID 1346985); further: nearly all actives have a fitted effect of over 40% in size
Outline: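 DPX-2 cells (HepG2 co-transfected with a PXR response element and a CYP3A4-promoter luciferase construct) were seeded at 2,000 per well, rested 5 hr at 37C, then exposed to DMSO-dissolved compounds for 24 hr. Activation was read as luciferase luminescence.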

[16] = target: Cytochrome P450 1A2 (Homo sapiens) (UniProt P05177); assay: Cytochrome P450 Family 1 Subfamily A Member 2 (CYP1A2) small molecule antagonists: luciferase reporter qHTS assay (AID 1671199)
Outline: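 Luminescence readout (relative luminescence units) after luciferin detection reagent, 20 min RT. Preceded by 1 h room-temperature CYP1A2 reaction with NADPH regeneration solution following 10 min compound preincubation with enzyme and proluciferin substrate. Furafylline positive control.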
On the % scale 0 is the no-effect control and ±100 the full control effect.

Nuclear receptor subfamily 1 group I member 2 (Homo sapiens), sequence (O75469 whole entry, looked up): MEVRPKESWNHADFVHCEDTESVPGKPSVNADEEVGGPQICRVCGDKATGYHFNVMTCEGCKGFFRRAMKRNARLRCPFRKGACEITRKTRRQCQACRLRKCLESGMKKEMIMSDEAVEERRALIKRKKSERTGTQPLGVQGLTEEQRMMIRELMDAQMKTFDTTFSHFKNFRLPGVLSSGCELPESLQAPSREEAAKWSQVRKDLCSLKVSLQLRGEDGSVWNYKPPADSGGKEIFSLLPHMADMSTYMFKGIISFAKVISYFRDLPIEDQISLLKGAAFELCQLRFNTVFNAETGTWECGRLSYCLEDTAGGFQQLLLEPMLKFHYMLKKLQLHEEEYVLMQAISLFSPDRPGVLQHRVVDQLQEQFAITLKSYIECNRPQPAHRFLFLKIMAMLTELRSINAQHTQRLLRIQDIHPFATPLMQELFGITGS
Thyrotropin-releasing hormone receptor (Homo sapiens), sequence (P34981 whole entry, looked up): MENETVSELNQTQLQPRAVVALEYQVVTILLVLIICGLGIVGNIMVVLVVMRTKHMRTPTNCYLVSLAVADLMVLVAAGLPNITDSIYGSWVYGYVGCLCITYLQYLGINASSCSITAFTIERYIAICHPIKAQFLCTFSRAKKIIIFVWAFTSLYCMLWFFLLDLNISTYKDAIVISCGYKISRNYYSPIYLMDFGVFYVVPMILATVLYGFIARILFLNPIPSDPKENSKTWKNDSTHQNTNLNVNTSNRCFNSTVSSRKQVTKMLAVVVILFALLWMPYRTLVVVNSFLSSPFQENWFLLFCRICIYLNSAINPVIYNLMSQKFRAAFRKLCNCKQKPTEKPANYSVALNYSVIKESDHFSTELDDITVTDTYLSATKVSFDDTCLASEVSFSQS
Cytochrome P450 2D6 (Homo sapiens), sequence (P10635 whole entry, looked up): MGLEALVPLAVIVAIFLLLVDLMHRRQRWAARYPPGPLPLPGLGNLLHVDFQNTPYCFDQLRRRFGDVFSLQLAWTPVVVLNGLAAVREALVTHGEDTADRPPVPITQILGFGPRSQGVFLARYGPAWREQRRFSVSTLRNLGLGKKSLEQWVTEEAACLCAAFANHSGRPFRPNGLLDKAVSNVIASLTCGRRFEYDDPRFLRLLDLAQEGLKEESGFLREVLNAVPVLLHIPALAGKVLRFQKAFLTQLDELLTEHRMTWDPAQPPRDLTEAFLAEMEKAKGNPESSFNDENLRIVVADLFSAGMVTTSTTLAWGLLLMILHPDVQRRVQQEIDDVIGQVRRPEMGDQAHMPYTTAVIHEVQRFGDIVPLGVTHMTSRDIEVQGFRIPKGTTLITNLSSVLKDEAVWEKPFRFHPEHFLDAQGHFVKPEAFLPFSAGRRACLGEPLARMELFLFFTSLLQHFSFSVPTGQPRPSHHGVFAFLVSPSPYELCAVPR
Cytochrome P450 1A2 (Homo sapiens), sequence (P05177 whole entry, looked up): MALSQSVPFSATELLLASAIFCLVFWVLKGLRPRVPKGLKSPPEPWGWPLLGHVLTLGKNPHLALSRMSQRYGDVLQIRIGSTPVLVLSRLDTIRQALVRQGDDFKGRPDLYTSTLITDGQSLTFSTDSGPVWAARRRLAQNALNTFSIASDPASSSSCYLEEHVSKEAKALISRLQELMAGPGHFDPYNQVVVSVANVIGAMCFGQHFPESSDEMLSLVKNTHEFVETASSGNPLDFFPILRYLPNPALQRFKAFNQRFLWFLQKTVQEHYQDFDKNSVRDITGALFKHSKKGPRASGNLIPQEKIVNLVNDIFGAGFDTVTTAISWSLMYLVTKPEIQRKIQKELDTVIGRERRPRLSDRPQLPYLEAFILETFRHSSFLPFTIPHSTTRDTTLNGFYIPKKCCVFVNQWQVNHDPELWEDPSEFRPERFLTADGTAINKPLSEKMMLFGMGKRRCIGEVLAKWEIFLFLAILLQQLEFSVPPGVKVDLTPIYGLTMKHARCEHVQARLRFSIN
Cytochrome P450 2C9 (Homo sapiens), sequence (P11712 whole entry, looked up): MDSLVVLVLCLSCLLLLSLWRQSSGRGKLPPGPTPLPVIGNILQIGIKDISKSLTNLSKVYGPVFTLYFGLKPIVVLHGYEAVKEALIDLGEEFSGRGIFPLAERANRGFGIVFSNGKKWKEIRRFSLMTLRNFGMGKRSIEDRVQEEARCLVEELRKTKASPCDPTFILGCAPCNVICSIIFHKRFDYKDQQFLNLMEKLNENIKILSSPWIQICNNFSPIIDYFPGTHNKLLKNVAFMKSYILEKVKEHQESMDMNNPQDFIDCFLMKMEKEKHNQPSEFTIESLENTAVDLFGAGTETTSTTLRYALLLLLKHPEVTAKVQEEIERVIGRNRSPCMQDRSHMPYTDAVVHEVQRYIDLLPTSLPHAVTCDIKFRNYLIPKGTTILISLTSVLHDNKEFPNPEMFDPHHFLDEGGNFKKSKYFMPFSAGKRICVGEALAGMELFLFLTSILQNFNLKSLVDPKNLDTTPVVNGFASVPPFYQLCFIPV
Cytochrome P450 3A4 (Homo sapiens), sequence (P08684 whole entry, looked up): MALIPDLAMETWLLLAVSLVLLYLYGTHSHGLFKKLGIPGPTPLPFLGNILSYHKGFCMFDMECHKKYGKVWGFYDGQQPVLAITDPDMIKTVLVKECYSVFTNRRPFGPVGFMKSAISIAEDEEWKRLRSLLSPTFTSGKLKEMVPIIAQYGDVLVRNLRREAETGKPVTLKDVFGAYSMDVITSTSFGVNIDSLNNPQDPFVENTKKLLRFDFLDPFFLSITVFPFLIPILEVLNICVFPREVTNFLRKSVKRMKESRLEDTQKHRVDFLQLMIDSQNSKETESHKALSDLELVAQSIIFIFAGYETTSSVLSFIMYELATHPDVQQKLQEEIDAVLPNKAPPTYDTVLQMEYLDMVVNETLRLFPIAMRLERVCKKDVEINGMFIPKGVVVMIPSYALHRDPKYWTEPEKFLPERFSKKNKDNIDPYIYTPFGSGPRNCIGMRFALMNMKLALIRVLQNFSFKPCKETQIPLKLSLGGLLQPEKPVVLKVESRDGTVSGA
Cytochrome P450 2C19 (Homo sapiens), sequence (P33261 whole entry, looked up): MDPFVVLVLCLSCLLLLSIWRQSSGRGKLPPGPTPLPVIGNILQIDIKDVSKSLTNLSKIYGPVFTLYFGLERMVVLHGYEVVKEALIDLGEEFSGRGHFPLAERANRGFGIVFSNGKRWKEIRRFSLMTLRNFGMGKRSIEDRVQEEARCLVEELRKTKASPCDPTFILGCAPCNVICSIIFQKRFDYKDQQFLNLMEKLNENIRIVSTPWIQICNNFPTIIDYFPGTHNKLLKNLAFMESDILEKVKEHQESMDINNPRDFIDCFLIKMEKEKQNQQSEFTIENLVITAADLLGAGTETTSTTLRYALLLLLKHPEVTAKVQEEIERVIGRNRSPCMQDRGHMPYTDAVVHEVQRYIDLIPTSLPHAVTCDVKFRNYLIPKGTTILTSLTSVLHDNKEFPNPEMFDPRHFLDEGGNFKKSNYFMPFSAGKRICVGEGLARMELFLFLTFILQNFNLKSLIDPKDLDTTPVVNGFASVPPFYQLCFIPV
Voltage-gated inwardly rectifying potassium channel KCNH2 (Homo sapiens), sequence (Q12809 whole entry, looked up): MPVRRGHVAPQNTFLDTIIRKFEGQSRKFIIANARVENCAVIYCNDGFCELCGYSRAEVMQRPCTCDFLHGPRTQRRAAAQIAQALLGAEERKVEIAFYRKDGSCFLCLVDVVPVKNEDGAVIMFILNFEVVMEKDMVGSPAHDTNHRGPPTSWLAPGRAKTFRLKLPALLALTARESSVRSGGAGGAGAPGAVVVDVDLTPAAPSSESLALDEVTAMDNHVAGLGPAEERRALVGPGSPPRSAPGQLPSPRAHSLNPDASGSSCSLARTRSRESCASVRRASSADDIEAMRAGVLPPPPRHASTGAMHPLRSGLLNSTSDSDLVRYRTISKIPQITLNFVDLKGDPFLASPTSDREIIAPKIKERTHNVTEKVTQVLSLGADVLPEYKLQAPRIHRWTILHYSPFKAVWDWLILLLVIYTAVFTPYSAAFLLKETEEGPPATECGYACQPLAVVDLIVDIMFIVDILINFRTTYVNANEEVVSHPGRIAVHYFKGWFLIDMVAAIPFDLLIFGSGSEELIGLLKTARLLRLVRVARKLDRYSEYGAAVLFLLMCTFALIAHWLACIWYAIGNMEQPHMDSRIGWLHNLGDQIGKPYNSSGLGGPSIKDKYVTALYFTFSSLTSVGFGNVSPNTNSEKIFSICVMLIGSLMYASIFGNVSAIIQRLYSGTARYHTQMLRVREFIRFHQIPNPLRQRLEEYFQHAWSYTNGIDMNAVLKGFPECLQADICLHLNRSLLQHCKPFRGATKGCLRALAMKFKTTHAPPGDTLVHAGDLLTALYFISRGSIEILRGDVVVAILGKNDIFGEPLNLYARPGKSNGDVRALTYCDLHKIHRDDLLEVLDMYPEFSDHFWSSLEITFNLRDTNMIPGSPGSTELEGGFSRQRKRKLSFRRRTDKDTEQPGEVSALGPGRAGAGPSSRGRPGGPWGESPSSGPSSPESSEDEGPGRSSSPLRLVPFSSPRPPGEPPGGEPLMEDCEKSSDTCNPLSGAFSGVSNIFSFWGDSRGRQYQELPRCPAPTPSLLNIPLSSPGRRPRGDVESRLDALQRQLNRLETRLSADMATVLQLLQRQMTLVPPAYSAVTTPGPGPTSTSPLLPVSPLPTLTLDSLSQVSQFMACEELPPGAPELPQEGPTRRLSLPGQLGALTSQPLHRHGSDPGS
Nuclear receptor subfamily 1 group I member 2 (Rattus norvegicus), sequence (Q9R1A7 whole entry, looked up): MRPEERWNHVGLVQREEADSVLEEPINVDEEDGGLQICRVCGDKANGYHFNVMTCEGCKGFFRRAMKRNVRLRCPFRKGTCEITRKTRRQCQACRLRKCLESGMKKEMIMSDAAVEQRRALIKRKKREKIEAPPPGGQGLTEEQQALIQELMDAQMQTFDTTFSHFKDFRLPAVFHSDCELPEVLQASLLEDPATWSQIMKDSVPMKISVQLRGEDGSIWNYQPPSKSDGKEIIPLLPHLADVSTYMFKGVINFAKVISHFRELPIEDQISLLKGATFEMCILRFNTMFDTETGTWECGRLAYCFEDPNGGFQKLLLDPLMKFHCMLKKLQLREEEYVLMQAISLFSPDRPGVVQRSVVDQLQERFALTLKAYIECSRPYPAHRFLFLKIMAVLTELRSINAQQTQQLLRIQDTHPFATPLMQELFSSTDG

O=S1OCCO1
inactive: Potency [1] | Potency [2] | Potency [3] | Potency [4] | outcome [5] | Potency [6] | Potency [7] | Potency [8] | Potency [9] | Potency [10] | Potency [11] | Potency [12]

O=C(N/N=C/c1ccc([N+](=O)[O-])o1)c1ccc(O)cc1
active: Potency [2] 10.6 µM | Potency [4] 23.7 µM | Potency [6] 29.8 µM
inactive: Potency [1] | Potency [3] | outcome [5] | Potency [7] | max activation [13] -12.4% | Potency [14] | Potency [15] | Potency [12]

CC1=CC(=O)CC(C)(C)C1(O)/C=C/C(C)=C\C(=O)O (stereo not drawn)
inactive: Potency [1] | Potency [2] | Potency [3] | Potency [4] | outcome [5] | Potency [6] | Potency [7] | Potency [8] | Potency [9] | Potency [10] | Potency [11] | Potency [12]

CCCCC(=O)O[C@]1(C(=O)CO)CC[C@H]2[C@@H]3CCC4=CC(=O)CC[C@]4(C)[C@H]3[C@@H](O)C[C@@]21C
inactive: Potency [1] | Potency [2] | Potency [3] | Potency [4] | outcome [5] | Potency [6] | Potency [14] | Potency [15] | Potency [8] | Potency [9] | Potency [16]
active: Potency [7] 26.6 µM | Potency [13] 6.31 µM | Potency [12] 3.47 µM

COc1ccc(CCC(=O)c2c(O)cc(O[C@@H]3O[C@H](CO)[C@@H](O)[C@H](O)[C@H]3O[C@@H]3O[C@@H](C)[C@H](O)[C@@H](O)[C@H]3O)cc2O)cc1O
active: Potency [10] 25.3 µM
inactive: Potency [1] | Potency [2] | Potency [3] | Potency [4] | outcome [5] | Potency [6] | Potency [7] | Potency [8] | Potency [9] | Potency [11]

[O]=[Bi]
inactive: activation [1] -0.278% [at 5.23 µM] | activity change, negative = cytotoxicity [2] 1.27% [at 8.39 µM] | caspase activation [3] -1.09% [at 8.39 µM] | activity change, negative = cytotoxicity [4] -0.807% [at 8.39 µM] | caspase-3/7 activation [5] -0.359% [at 8.39 µM] | activity change, negative = cytotoxicity [6] -1.33% [at 8.39 µM] | activation [7] 1.61% [at 8.39 µM] | activity change, negative = inhibition [8] -0.389% [at 10.5 µM] | activity change, negative = inhibition [9] -17.2% [at 10.5 µM] | activity change, negative = inhibition [10] 1.73% [at 10.5 µM] | activity change, negative = inhibition [16] -11% [at 10.5 µM] | activity change, negative = inhibition [11] -0.289% [at 6.97 µM] | activity change, negative = inhibition [12] 0.199% [at 10.5 µM]

C1COCO1
inactive: Potency [1] | Potency [2] | Potency [3] | Potency [4] | outcome [5] | Potency [6] | Potency [7] | Potency [8] | Potency [9] | Potency [16] | Potency [12]

C[Si]1(C)O[Si](C)(C)O[Si](C)(C)O1
inactive: Potency [1] | Potency [2] | Potency [3] | Potency [4] | outcome [5] | Potency [6] | Potency [7] | Potency [8] | Potency [9] | Potency [10] | Potency [16] | Potency [11] | Potency [12]

CC(C)(C)C(=O)O
inactive: Potency [1] | Potency [2] | Potency [3] | Potency [4] | outcome [5] | Potency [6] | Potency [7] | Potency [8] | Potency [10] | Potency [11] | Potency [12]
